Laboratory results: PubChem BioAssay AID488850 (National Center for Advancing Translational Sciences (NCATS), 2010)
Results filed as inconclusive are left out. Unmarked numbers belong to inactive results. Calls of active or inactive are those of the source. Calls follow the shape of the dose curve; as a rule, active = well fitted activation curve with a large enough effect; inconclusive = small, poorly fitted or top-dose-only effect; inactive = flat fitted curve, though single readings scatter.

These molecules were tested against Lysosomal acid glucosylceramidase (Homo sapiens) (UniProt P04062) (assay: qHTS Assay for Inhibitors and Activators of N370S glucocerebrosidase as a Potential Chaperone Treatment of Gaucher Disease: Purified N370S Glucocerebrosidase Confirmation for Probe SAR). Conditions: purified N370S GC, 4MU-glucoside fluorescence, 40 min; series mostly up to 57.5 µM; activity change, negative = inhibition: at the top concentration.
Lysosomal acid glucosylceramidase (Homo sapiens), sequence (P04062 whole entry N409S): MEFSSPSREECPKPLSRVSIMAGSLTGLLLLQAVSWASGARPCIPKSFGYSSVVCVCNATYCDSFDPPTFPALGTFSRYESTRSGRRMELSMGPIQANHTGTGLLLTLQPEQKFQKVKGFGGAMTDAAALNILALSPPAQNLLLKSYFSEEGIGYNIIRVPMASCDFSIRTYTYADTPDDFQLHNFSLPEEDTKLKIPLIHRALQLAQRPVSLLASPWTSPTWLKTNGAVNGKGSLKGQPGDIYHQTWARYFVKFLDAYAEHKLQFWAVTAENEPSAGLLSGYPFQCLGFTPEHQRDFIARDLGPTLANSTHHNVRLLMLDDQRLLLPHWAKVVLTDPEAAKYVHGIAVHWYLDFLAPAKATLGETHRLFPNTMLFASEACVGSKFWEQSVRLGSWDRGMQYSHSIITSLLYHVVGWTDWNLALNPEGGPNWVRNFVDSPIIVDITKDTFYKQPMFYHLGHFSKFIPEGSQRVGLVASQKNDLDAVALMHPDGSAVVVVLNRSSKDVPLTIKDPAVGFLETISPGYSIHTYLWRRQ
Description: NIH Chemical Genomics Center [NCGC] NIH Molecular Libraries Probe Production Centers Network [MLPCN] MLPCN Grant: MH086442-01 Assay Submitter (PI): Wei Zheng Glucocerebrosidase (GC) catalyzes the hydrolysis of beta-glucocerebroside to glucose and ceramide in lysosomes. Mutations in the glucocerebrosidase gene result in Gaucher disease, an autosomal recessive lysosomal storage disorder. Many of the mutations encountered in patients with Gaucher disease are missense alterations that may cause misfolding, decreased stability and/or mistrafficking of this lysosomal protein. […] These inhibitors include iminosugar analogs and three non-iminosugar inhibitors identified from a previous HTS of 62,000 compounds with the wild type recombinant enzyme. However, the enhancement of enzyme activity by the chaperone action of an enzyme inhibitor must be balanced against the direct inhibition of the enzyme. An enzyme activator could also function as a chaperone by binding to the enzyme and helping to correct its misfolding and mistrafficking. While activators for GC have not yet been identified, they may have better therapeutic potential than inhibitors. Therefore the discovery and development of chemical activators may provide a new strategy for the chaperone therapy. We have optimized a new assay using N370S mutant GC derived from the spleen of a Gaucher patient. […] In addition, the MLPCN compound library has expanded, which increases the chance of finding new and better probes. This assay characterizes compound activity using purified mutant enzyme instead of tissue homogenate. Compound activity differences may be due to the absence of endogenous cofactors found in tissue homogenate.
NCGC Assay Protocol Summary: This is a fluorogenic enzyme assay with 4-methylumbelliferyl-beta-D-glucopyranoside as the substrate and purified N370S glucocerebrosidase as the enzyme preparation. Upon the hydrolysis of this fluorogenic substrate, the resulting product, […] which can be detected by a standard fluorescence plate reader. Data were normalized to the controls for basal activity (without enzyme) and 100% activity (with enzyme). The AC50 values were determined from concentration-response data modeled with the standard Hill equation. Assay buffer: 50 mM citric acid (titrated with potassium phosphate to pH 5.0), 100 mM potassium chloride, 10 mM sodium chloride, 1 mM magnesium chloride, 0.01% Tween-20. 1536-well assay protocol: (1) Add 2 ul/well of glucocerebrosidase enzyme solution (5 nM final) (2) Add 23 nL compounds in DMSO solution. The final titration was 0.5 nM to 58 uM. (3) Add 2 ul of substrate (1 mM final) (4) Incubate at 37C for 40 min. (5) Add 2 ul stop solution (1M NaOH and 1M Glycine mixture, pH 10) (6) Detect the assay plate in a ViewLux plate reader (PerkinElmer) with Ex=365 nm and Em=440nm. Keywords: Glucocerebrosidase, beta-glucosidase, Gaucher Disease, pharmacological chaperone, chaperone therapy, high throughput screening, glucocerebrosidase inhibitor, MLSMR, MLSCN, NIH Roadmap, qHTS and NCGC

Structure (SMILES)	activity change, negative = inhibition	Potency
Cc1cc(C)n2ncc(C(=O)Nc3ccc(S(C)(=O)=O)cc3)c2n1	9.34%	
Cc1cc(C)n2ncc(C(=O)Nc3ccc4c(c3)CCC4)c2n1		11.6 µM (active)
CC(=O)Nc1ccccc1NC(=O)c1cnn2c(C)cc(C)nc12	9.29%	
COc1ccc(NC(=O)c2cnn3c(C)cc(C)nc23)cc1F		5.8 µM (active)
Cc1cc(C)n2ncc(C(=O)Nc3ccc4c(c3)OCO4)c2n1		5.17 µM (active)
CC(=O)c1cccc(NC(=O)c2cnn3c(C)cc(C)nc23)c1		20.6 µM (active)
CCc1ccc(NC(=O)c2cnn3c(C)cc(C)nc23)cc1		16.3 µM (active)
Cc1ccc(NC(=O)c2cnn3c(C)cc(C)nc23)c(C)c1		23.1 µM (active)
O=C(Nc1cnn(Cc2ccc(F)cc2)c1)c1cnn2c(C(F)F)cc(-c3ccccc3)nc12		10.3 µM (active)
Cc1cccc(NC(=O)c2cnn3c(C)cc(C)nc23)c1		18.3 µM (active)
COc1ccc(NC(=O)c2cnn3c(C)cc(C)nc23)cc1		14.6 µM (active)
Cc1cc(C)n2ncc(C(=O)Nc3ccc(C(F)(F)F)cc3)c2n1		13 µM (active)
Cc1cc(C)n2ncc(C(=O)Nc3cccc(C#N)c3)c2n1	0.235% [at 19 µM]	
Cc1cc(C)n2ncc(C(=O)Nc3ccc(Br)cc3)c2n1		16.3 µM (active)
O=C(Nc1ccccc1Sc1ccccc1)c1cnn2c1NC(=C1CC1)C=C2C(F)F		16.3 µM (active)
Cc1cc(C)n2ncc(C(=O)NCc3ccco3)c2n1		20.6 µM (active)

Structure (SMILES)	activity change, negative = inhibition	Potency
Cc1cc(C)n2ncc(C(=O)Nc3ccc(C)c(C)c3)c2n1		7.3 µM (active)
Cc1cc(C)n2ncc(C(=O)NCc3ccccc3)c2n1		13 µM (active)
Cc1ccc(NC(=O)c2cnn3c(C)cc(C)nc23)cc1		16.3 µM (active)
Cc1cc(C)n2ncc(C(=O)Nc3ccccc3C)c2n1		13 µM (active)
Cc1cc(C)n2ncc(C(=O)Nc3ccncc3)c2n1	10.5%	
C#Cc1ccc(NC(=O)c2cnn3c(C)cc(C)nc23)cc1		6.51 µM (active)
CC(=O)c1ccc(NC(=O)c2cnn3c(C)cc(C)nc23)cc1	19.5%	
CNC(=O)c1cnn2c(C)cc(C)nc12	-2.25%	
COc1ccc(NC(=O)c2cnn3c(C)cc(C)nc23)cc1Cl		25.9 µM (active)
Cc1cc(C)n2ncc(C(=O)Nc3cccc(C(F)(F)F)c3)c2n1		20.6 µM (active)
Cc1cc(C)n2ncc(C(=O)Nc3ccc4c(c3)OCCO4)c2n1		16.3 µM (active)
Cc1cc(C)n2ncc(C(=O)Nc3ccccc3)c2n1		9.19 µM (active)
Cc1cc(C)n2ncc(C(=O)N3CCCC3)c2n1	-9.05%	
Cc1cc(C)n2ncc(C(=O)NC3CCCCC3)c2n1		11.6 µM (active)
Cc1cc(C)n2ncc(C(=O)NC3CCC(C(C)(C)C)CC3)c2n1 (stereo unspecified)		7.3 µM (active)
